# From PubChem BioAssay
# Activity calls are given as the source filed them.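 How the source made its calls, unless noted: active means fluorescence slope after compound addition differing from the mean of all screened samples at 99.7% confidence, in either direction; inactive means the rest.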
# Key:
# [1] = inhibitors of TNFa-induced NFkB p65 translocation, primary screen, imaging, HUVEC, MLSMR starter and 10KST1 sets (AID 438;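 active means inhibition above 20% together with a positive visual image hit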;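 further: compound added about 3h40 before a 20 min TNFalpha stimulation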;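 on inhibition: signal is the nuclear over cytoplasmic p65 intensity ratio per well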); details: HUVEC TNFa-induced p65 nuclear translocation; cell count: measured here: nuclei count (cytotoxicity indicator), at 2.08 µM; inhibition: at 2 µM, stronger effect = higher value, 0% TNFa-plus-vehicle, 100% no-TNFa wells
# [2] = reduction of polyQ htt aggregates in cells – imaging, exon1htt(103Q)mCFP cells, high-content imaging, primary screen (AID 483;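 active means visual image review flags a hit and inhibition of aggregation exceeds 20%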;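 further: compound exposure lasted 3 days before fixation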;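 on nuclei count: percent of the per-plate median nuclei count of sample wells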); details: exon1htt(103Q)mCFP cell line, aggregate imaging, at 2 µM; inhibition of aggregation: stronger effect = higher value; nuclei count: measured here: cell count, toxicity
# [3] = endothelial E-selectin expression blockers – imaging, HUVEC, immunofluorescence, MLSMR starter and 10KST1 sets, primary screen (AID 487;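 active means visually confirmed hit in the image check and inhibition above 20%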;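 on inhibition: signal is fraction of cell area covered by stained E-selectin grains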;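 on nuclei count: 100% = median nuclei count of all wells on the same plate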); details: HUVEC TNFalpha-induced E-selectin immunofluorescence imaging, at 2 µM; inhibition: stronger effect = higher value; nuclei count: measured here: cell number, toxicity
# [4] = target: Voltage-gated potassium channel subunit beta-2 (Rattus norvegicus) (UniProt P62483); assay: inhibitors of rat Kvbeta2 reductase activity – biochemical, NADPH fluorescence, primary screen (AID 622;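 active means fluorescence slope higher than the sample average by over 3 SD, cut at about -0.22 in these data, passing the limit was not always enough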;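 further: slope of raw intensity against log time taken from 70 to 1610 s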); details: recombinant KvBeta, 4-cyanobenzaldehyde reduction, at 10 µM, stronger effect = higher value
# [5] = target: Voltage-gated potassium channel subunit beta-2 (Rattus norvegicus) (UniProt P62483); assay: enhancers of rat Kvbeta2 NADPH turnover – biochemical, NADPH fluorescence, primary screen (AID 623;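 active means NADPH fluorescence slope more negative than the mean of all samples by about 3 SD, 99.7% confidence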;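 further: fluorescence intensity change per second fitted from 20 to 320 s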); details: Recombinant KvBeta, NADPH fluorescence decrease slope, 10 min; at 10 µM; stronger effect = lower value
# [6] = target: Alpha-2C adrenergic receptor (Homo sapiens) (UniProt P18825); assay: compounds altering alpha2C-coupled GIRK flux – cell-based, HEK293 alpha2C/GIRK1/2, thallium flux, primary screen (AID 624); details: thallium flux BTC fluorescence, at 10 µM, actives lie on both sides;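 further: slope of fluorescence ratio to pre-addition baseline per second over 15 to 24 s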
# [7] = blockers of RIG-like receptor reporter activation – cell-based, Sendai virus stimulus, luciferase, 10K MLSCN set, TLR/RLR signaling modifier project, primary screen (AID 602276;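 active means inhibition at or above 50% at 10 µM; inactive means inhibition below 50%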;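 further: firefly luciferase from ISG56 promoter only with Renilla not read in this screen; 0% = Sendai virus plus DMSO and 100% = medium plus DMSO without virus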); details: HEK293 RL24 IRF3 luciferase reporter, at 10 µM, stronger effect = higher value
# [8] = TLR3 IRF3 reporter activation blockers – cell-based, poly I:C stimulus, luciferase, 10K MLSCN set, primary screen (AID 602277;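 active means inhibition of the reporter signal at or above 50%; inactive means inhibition below 50%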); details: HEK293-TLR3 RL24 IRF3 luciferase reporter, at 10 µM, stronger effect = higher value
# Alpha-2C adrenergic receptor (Homo sapiens), sequence (P18825 whole entry, looked up): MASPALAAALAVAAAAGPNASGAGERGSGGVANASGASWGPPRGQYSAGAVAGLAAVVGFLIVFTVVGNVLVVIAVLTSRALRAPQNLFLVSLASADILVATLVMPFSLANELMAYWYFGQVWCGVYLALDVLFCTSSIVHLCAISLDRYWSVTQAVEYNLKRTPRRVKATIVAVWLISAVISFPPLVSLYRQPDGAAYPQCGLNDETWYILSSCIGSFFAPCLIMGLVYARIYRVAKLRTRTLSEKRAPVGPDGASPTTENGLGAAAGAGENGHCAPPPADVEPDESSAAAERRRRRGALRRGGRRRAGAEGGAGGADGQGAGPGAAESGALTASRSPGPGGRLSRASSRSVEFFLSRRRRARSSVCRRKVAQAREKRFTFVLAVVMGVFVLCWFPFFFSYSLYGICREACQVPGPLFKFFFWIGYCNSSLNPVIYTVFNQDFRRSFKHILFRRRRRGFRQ
# Voltage-gated potassium channel subunit beta-2 (Rattus norvegicus), sequence (P62483 whole entry, looked up): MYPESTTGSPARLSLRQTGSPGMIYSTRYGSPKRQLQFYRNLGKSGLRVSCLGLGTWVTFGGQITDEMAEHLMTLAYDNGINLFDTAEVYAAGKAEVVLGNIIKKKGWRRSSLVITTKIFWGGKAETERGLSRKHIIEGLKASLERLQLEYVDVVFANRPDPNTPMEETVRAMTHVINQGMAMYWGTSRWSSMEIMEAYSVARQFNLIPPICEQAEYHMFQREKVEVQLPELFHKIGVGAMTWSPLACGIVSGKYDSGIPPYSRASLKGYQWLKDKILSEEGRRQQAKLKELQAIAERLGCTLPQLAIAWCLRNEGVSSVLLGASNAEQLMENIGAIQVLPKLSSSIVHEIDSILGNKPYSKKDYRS
Structure (SMILES),cell count [1],inhibition [1],inhibition of aggregation [2],nuclei count [2],inhibition [3],nuclei count [3],fluorescence slope [4],NADPH fluorescence slope [5],slope [6],inhibition [7],inhibition [8]
Clc1ccccc1OCCCCn1ccnc1,425,-0.2% (inactive),-10.9% (inactive),97.3%,14.5% (inactive),106%,-0.464 (inactive),-5.3e-05 (inactive),0.0106 (active),-3.32% (inactive),5.03% (inactive)
Cc1cc(N2C(=O)C(O)=C(C(=O)c3ccc(C)o3)C2c2cccs2)no1 (configuration not stated),257,-3.6% (inactive),13.3% (inactive),75.8%,12% (inactive),103%,-0.42 (inactive),-1.8e-05 (inactive),0.00606 (inactive),-1.8% (inactive),-26.2% (inactive)
Cc1ccc(CNC(=O)C2CC(=O)OC23CCCC3)c(C)c1 (configuration not stated),410,17.5% (inactive),-25.4% (inactive),104%,8.3% (inactive),102%,-0.593 (inactive),4.6e-07 (inactive),0.00501 (inactive),17.7% (inactive),20.9% (inactive)
CCCc1[nH]nc2c1C(c1cn[nH]c1-c1ccc(F)cc1)C(C#N)=C(N)O2 (configuration not stated),438,-8.3% (inactive),11.7% (inactive),89.8%,-43.7% (inactive),137%,-0.38 (inactive),-0.000105 (inactive),0.00672 (inactive),18.7% (inactive),23.5% (inactive)
CCOc1ccc2[nH]cc(C(=O)N3CCN(CC)CC3)c(=O)c2c1,498,-16.7% (inactive),4.7% (inactive),77.2%,-18.9% (inactive),94.8%,-0.539 (inactive),1.9e-05 (inactive),0.00496 (inactive),-17.3% (inactive),-19.5% (inactive)
O=C1c2ccccc2C(Nc2ccc3c(c2)OCCO3)N1Cc1ccco1 (configuration not stated),548,-2% (inactive),17.5% (inactive),102%,-106% (inactive),132%,-0.589 (inactive),-2.3e-05 (inactive),0.00424 (inactive),12.3% (inactive),7.32% (inactive)
O=C(Nc1ccccc1)c1cccc(N2CCCC2=O)c1,363,-6.9% (inactive),-3.4% (inactive),101%,-74.1% (inactive),88%,-0.457 (inactive),3.8e-05 (inactive),0.00552 (inactive),-43.5% (inactive),-128% (inactive)
